Data as given in PubChem BioAssay AID1159580 (chemical genetic matrix, 2015).
Screen size: about 5,500 compounds; about 2,000 (36%) were called active. About 18% were inconclusive and are not listed. Rule as the data show it: active = normalized growth mostly below about 0.91 (no sharp cut-off); inconclusive = no clear call, values can overlap the other calls; inactive = mostly above about 0.92. This is one part of the list.

Assay: chemical genetic growth profiling, strain panel (AID 1159580);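 also: tested at 20 µM; growth read once vehicle control cultures reached saturation at 30 °C; 1 = growth at the plate median or of vehicle wells; lower values mean less growth of the strain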
Details: growth OD

Measured: normalized growth

NC(C(=O)O)C(O)C(=O)O (stereo not drawn)
inactive: S. cerevisiae deletion strains, locus YJR066W, strain TOR1, hits give low values 0.994 | S. cerevisiae deletion strains, locus YJR075W, strain HOC1, hits give low values 1.01 | S. cerevisiae deletion strains, locus YKL009W, strain mrt4, hits give low values 1.02 | S. cerevisiae deletion strains, locus YKL068W, hits give low values 1.01 | S. cerevisiae deletion strains, locus YKL085W, strain MDH1 (second series), hits give low values 0.999 | S. cerevisiae deletion strains, locus YKL085W, strain MDH1, hits give low values 0.999 | S. cerevisiae deletion strains, locus YKL160W, strain elf1, hits give low values 0.974 | S. cerevisiae deletion strains, locus YKR001C, strain vps1, hits give low values 1.02 | S. cerevisiae deletion strains, locus YKR026C, strain gcn3, hits give low values 0.997 | S. cerevisiae deletion strains, locus YKR091W, strain srl3, hits give low values 0.984 | S. cerevisiae deletion strains, locus YLL001W, strain dnm1, hits give low values 0.987 | S. cerevisiae deletion strains, locus YLL026W, hits give low values 0.996 | S. cerevisiae deletion strains, locus YLL041C, strain sdh2, hits give low values 0.978 | S. cerevisiae deletion strains, locus YLR027C, strain aat2, hits give low values 0.998 | S. cerevisiae deletion strains, locus YLR039C, strain RIC1, hits give low values 1.02 | S. cerevisiae deletion strains, locus YLR058C, strain SHM2, hits give low values 1.01 | S. cerevisiae deletion strains, locus YLR102C, strain apc9, hits give low values 1.04 | S. cerevisiae deletion strains, locus YLR113W, strain HOG1, hits give low values 1.07 | S. cerevisiae deletion strains, locus YLR221C, strain rsa3, hits give low values 1.05 | S. cerevisiae deletion strains, locus YLR258W, strain gsy2, hits give low values 0.995 | S. cerevisiae deletion strains, locus YLR262C, strain YPT6 (second series), hits give low values 0.973 | S. cerevisiae deletion strains, locus YLR262C, strain YPT6, hits give low values 1.02 | S. cerevisiae deletion strains, locus YLR268W, strain sec22, hits give low values 1.07 | S. cerevisiae deletion strains, locus YLR320W, strain mms22, hits give low values 1.04 | S. cerevisiae deletion strains, locus YLR330W, strain CHS5, hits give low values 1.01 | S. cerevisiae deletion strains, locus YLR342W, strain FKS1 (second series), hits give low values 1 | S. cerevisiae deletion strains, locus YLR342W, strain FKS1, hits give low values 0.999 | S. cerevisiae deletion strains, locus YLR357W, strain rsc2, hits give low values 0.982 | S. cerevisiae deletion strains, locus YLR370C, strain arc18, hits give low values 0.988 | S. cerevisiae deletion strains, locus YLR371W, strain rom2, hits give low values 1.02 | S. cerevisiae deletion strains, locus YLR384C, strain iki3, hits give low values 0.981 | S. cerevisiae deletion strains, locus YLR418C, strain cdc73, hits give low values 1.03 | S. cerevisiae deletion strains, locus YML016C, strain PPZ1, hits give low values 1.01 | S. cerevisiae deletion strains, locus YML032C, strain rad52, hits give low values 1.02 | S. cerevisiae deletion strains, locus YML120C, strain ndi1, hits give low values 0.96 | S. cerevisiae deletion strains, locus YML124C, strain tub3, hits give low values 1.02 | S. cerevisiae deletion strains, locus YMR058W, strain fet3, hits give low values 0.99 | S. cerevisiae deletion strains, locus YMR078C, strain ctf18, hits give low values 1.04 | S. cerevisiae deletion strains, locus YMR125W, strain sto1, hits give low values 0.95 | S. cerevisiae deletion strains, locus YMR129W, hits give low values 1 | S. cerevisiae deletion strains, locus YMR205C, strain PFK2, hits give low values 0.966 | S. cerevisiae deletion strains, locus YMR223W, strain ubp8, hits give low values 1.03 | S. cerevisiae deletion strains, locus YMR231W, strain pep5, hits give low values 0.993 | S. cerevisiae deletion strains, locus YMR307W, strain GAS1, hits give low values 1.08 | S. cerevisiae deletion strains, locus YNL067W, strain RPL9B, hits give low values 1.01 | S. cerevisiae deletion strains, locus YNL071W, strain lat1, hits give low values 0.982 | S. cerevisiae deletion strains, locus YNL153C, strain GIM3, hits give low values 1.01 | S. cerevisiae deletion strains, locus YNL183C, strain NPR1, hits give low values 0.982 | S. cerevisiae deletion strains, locus YNL209W, strain ssb2, hits give low values 0.982 | S. cerevisiae deletion strains, locus YNL233W, strain BNI4, hits give low values 1.01 | S. cerevisiae deletion strains, locus YNL248C, strain rpa49, hits give low values 0.94 | S. cerevisiae deletion strains, locus YNL250W, strain rad50, hits give low values 1.05 | S. cerevisiae deletion strains, locus YNL271C, strain bni1, hits give low values 1.03 | S. cerevisiae deletion strains, locus YNL298W, strain CLA4, hits give low values 1.05 | S. cerevisiae deletion strains, locus YNL307C, strain MCK1, hits give low values 1.03 | S. cerevisiae deletion strains, locus YNL322C, strain KRE1 (second series), hits give low values 0.98 | S. cerevisiae deletion strains, locus YNR049C, strain mso1, hits give low values 0.981 | S. cerevisiae deletion strains, locus YNR052C, strain pop2, hits give low values 1.04 | S. cerevisiae deletion strains, locus YOL147C, strain pex11, hits give low values 1.02 | S. cerevisiae deletion strains, locus YOR001W, strain rrp6, hits give low values 1.01 | S. cerevisiae deletion strains, locus YOR061W, strain CKA2, hits give low values 1.01 | S. cerevisiae deletion strains, locus YOR069W, strain VPS5, hits give low values 1 | S. cerevisiae deletion strains, locus YOR070C, strain gyp1, hits give low values 1.03 | S. cerevisiae deletion strains, locus YOR080W, strain dia2, hits give low values 0.996 | S. cerevisiae deletion strains, locus YOR083W, strain WHI5, hits give low values 0.979 | S. cerevisiae deletion strains, locus YOR106W, strain vam3, hits give low values 0.956 | S. cerevisiae deletion strains, locus YOR136W, strain idh2, hits give low values 1.03 | S. cerevisiae deletion strains, locus YOR144C, strain elg1, hits give low values 1.02 | S. cerevisiae deletion strains, locus YOR184W, strain ser1, hits give low values 1.03 | S. cerevisiae deletion strains, locus YOR231W, strain MKK1, hits give low values 1.09 | S. cerevisiae deletion strains, locus YOR265W, strain rbl2, hits give low values 0.987 | S. cerevisiae deletion strains, locus YOR270C, strain vph1, hits give low values 1.01 | S. cerevisiae deletion strains, locus YOR290C, strain snf2, hits give low values 0.926 | S. cerevisiae deletion strains, locus YOR316C, strain cot1, hits give low values 1.02 | S. cerevisiae deletion strains, locus YPL051W, strain arl3, hits give low values 1 | S. cerevisiae deletion strains, locus YPL055C, strain LGE1, hits give low values 1.03 | S. cerevisiae deletion strains, locus YPL078C, strain atp4, hits give low values 0.949 | S. cerevisiae deletion strains, locus YPL106C, strain sse1, hits give low values 0.954 | S. cerevisiae deletion strains, locus YPL240C, strain hsp82, hits give low values 0.996 | S. cerevisiae deletion strains, locus YPL241C, strain CIN2, hits give low values 1 | S. cerevisiae deletion strains, locus YPL256C, strain CLN2, hits give low values 1.03 | S. cerevisiae deletion strains, locus YPR119W, strain clb2, hits give low values 1.02 | S. cerevisiae deletion strains, locus YPR141C, strain kar3, hits give low values 1.02 | S. cerevisiae deletion strains, locus YPR163C, strain tif3, hits give low values 1.03 | S. cerevisiae deletion strains, locus YPR167C, strain met16, hits give low values 1.02 | S. cerevisiae deletion strains, strain wtn01, hits give low values 1.03 | S. cerevisiae strains, strain wild type, hits give low values 1.01
active: S. cerevisiae deletion strains, locus YOL012C, strain htz1 1.88 [resistant]
